The record followed here is paper PMC7862700, “An all-to-all approach to the identification of sequence-specific readers for epigenetic DNA modifications on cytosine”.

Assay in all cases: DAPPL (digital affinity profiling via proximity ligation, sequencing); 10 mM Tris-HCl pH 7.5, 50 mM NaCl, 1 mM DTT, 4% glycerol, room temperature, 30 min; GST-TFs on glutathione beads, 16-mer random dsDNA library, 0.1% formaldehyde crosslink after washing; high values mean tight binding
Common to all, as to conditions: protein: recombinant; tags: N-terminal GST; dsDNA, one strand shown

Assay [1] addresses T1, ELK1 (Homo sapiens, UniProt P19419 1-428).
T1 sequence: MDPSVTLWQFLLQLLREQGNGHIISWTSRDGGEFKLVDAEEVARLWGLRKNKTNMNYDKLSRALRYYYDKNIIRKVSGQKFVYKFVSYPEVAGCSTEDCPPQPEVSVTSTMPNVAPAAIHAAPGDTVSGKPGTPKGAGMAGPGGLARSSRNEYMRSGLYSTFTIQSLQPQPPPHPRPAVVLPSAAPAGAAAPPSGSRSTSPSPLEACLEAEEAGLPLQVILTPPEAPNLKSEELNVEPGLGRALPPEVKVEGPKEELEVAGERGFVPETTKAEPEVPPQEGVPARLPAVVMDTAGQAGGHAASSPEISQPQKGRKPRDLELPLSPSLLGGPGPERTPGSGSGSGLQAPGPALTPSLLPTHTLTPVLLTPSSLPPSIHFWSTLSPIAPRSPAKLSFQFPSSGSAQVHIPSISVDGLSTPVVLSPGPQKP
The method in brief: (§1)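 A tag-only sample was pooled with DNA-barcoded human transcription factors that had been expressed in yeast as GST fusions and captured on glutathione beads. The pools were incubated for 30 min at room temperature with 200 nmole of a random double-stranded 16-mer DNA library in Tris/NaCl/DTT/glycerol buffer, then washed, crosslinked with 0.1% formaldehyde, proximity-ligated (BsaI/T4 ligase, 1 h, 37 °C), PCR-amplified and sequenced on an Illumina NextSeq500. Binding signal is each hexamer's read frequency for a factor divided by its frequency for the tag-only sample.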

Assay [2] has as its target T2, GABPA (Homo sapiens, UniProt Q06546 1-454).
T2 sequence: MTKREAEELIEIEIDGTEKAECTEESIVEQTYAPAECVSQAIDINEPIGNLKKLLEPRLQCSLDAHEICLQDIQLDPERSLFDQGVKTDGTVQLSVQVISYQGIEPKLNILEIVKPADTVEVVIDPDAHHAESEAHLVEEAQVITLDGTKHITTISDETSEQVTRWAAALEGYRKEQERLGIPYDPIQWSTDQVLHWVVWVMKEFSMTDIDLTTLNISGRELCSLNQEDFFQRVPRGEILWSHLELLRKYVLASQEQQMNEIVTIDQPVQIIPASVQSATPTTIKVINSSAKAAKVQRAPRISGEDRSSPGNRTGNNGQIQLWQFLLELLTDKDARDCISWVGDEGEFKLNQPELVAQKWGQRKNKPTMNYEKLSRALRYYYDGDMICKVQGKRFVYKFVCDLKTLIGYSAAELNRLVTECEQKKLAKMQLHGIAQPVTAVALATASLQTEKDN
The method in brief:
as §1

For assay [3], the target named is ELF1 (Homo sapiens, UniProt P32519 1-619). A digest of the protocol:
as §1

The target of assay [4] is T3, EHF (Homo sapiens, UniProt Q9NZC4 1-300).
T3 sequence: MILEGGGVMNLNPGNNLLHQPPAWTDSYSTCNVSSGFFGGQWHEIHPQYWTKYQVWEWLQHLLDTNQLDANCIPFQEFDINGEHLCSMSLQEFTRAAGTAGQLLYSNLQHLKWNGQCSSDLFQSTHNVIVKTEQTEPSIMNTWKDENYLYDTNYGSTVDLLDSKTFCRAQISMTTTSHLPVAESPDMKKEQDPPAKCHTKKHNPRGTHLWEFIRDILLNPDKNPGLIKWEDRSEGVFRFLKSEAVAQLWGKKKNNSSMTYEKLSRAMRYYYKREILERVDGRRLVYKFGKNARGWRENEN
The method in brief:
as §1

Assay [5] addresses SPIB (Homo sapiens, UniProt Q01892 1-262). A digest of the protocol:
as §1

The target of assay [6] is T4, ELK3 (Homo sapiens, UniProt P41970 1-407).
T4 sequence: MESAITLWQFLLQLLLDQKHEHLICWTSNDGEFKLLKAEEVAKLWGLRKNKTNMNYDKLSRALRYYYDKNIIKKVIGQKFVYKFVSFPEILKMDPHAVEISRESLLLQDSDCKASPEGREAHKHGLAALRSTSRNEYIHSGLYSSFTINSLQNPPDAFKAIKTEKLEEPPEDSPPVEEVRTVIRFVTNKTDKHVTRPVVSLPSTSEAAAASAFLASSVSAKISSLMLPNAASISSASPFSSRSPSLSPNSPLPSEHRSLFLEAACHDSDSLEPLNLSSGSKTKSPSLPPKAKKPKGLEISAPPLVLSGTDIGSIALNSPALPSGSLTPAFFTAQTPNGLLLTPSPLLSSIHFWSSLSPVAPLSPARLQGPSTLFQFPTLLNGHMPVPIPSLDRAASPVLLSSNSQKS
The method in brief: as §1

The target of assay [7] is T5, SPIC (Homo sapiens, UniProt Q8N5J4 1-248).
T5 sequence: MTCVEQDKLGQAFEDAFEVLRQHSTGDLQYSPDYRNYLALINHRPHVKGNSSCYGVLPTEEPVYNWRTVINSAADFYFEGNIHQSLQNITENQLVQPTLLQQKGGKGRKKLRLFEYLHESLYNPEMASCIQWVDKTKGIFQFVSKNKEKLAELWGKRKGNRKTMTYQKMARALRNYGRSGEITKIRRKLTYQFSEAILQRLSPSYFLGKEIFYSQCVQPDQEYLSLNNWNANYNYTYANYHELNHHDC
The method in brief: as §1

Assay [8] addresses ELF4 (Homo sapiens, UniProt Q99607 1-663). A digest of the protocol:
as §1

In assay [9] the target is T6, ELK4 (Homo sapiens, UniProt P28324-2 1-405).
T6 sequence: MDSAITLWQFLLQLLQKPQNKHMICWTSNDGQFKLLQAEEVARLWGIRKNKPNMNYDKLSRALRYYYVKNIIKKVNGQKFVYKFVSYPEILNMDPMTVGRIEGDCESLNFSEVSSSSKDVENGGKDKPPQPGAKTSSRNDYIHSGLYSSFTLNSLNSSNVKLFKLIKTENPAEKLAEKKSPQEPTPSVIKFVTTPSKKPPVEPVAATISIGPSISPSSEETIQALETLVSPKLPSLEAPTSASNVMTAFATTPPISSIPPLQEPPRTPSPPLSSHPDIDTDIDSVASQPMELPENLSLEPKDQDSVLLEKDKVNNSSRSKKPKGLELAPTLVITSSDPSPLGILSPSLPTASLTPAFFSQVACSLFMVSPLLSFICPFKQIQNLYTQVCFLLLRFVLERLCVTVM
The method in brief: as §1

Assay [10] concerns the target T7, ELF3 (Homo sapiens, UniProt P78545 1-371).
T7 sequence: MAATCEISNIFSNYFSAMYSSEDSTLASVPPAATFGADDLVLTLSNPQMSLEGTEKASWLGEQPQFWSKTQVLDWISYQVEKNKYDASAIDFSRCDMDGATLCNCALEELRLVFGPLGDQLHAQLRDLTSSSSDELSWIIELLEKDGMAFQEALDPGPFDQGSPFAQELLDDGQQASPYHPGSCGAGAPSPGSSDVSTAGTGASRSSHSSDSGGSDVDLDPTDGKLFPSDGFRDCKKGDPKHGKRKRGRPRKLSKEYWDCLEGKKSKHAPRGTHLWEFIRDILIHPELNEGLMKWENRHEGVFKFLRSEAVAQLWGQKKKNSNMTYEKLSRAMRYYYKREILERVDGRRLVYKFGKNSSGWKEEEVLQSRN
A digest of the protocol:
as §1

Assay [11] concerns the target ETV1 (Homo sapiens, UniProt P50549 1-477). The method in brief: as §1
Assay [12] deals with T8, ETV3L (Homo sapiens, UniProt Q6ZN32 1-361).
T8 sequence: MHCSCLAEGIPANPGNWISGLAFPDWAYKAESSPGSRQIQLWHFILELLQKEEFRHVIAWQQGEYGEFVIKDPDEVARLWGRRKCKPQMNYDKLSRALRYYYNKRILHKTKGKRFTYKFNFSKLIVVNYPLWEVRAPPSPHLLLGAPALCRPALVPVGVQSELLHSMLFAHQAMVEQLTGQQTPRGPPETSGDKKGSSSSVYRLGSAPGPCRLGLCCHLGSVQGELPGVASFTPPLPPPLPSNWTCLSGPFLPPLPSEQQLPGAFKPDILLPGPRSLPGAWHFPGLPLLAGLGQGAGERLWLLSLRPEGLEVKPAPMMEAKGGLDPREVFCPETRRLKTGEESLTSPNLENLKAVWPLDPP
The method in brief:
as §1

The target in assay [13] is T9, ETS2 (Homo sapiens, UniProt P15036 1-469).
T9 sequence: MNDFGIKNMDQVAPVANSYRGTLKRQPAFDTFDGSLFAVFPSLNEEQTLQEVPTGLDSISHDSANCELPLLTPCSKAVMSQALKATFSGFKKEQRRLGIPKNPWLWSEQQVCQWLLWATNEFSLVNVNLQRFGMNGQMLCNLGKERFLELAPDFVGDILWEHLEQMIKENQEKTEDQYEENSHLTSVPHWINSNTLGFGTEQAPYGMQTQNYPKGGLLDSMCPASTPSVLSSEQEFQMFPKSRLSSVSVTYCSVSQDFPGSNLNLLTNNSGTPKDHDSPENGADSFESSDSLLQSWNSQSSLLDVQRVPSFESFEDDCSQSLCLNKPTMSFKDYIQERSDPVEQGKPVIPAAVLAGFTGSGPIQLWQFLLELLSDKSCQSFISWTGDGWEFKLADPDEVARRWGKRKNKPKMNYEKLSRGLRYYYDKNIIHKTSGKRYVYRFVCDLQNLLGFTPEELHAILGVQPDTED
The method in brief: as §1

Assay [14] has as its target T10, SPDEF (Homo sapiens, UniProt O95238 1-335).
T10 sequence: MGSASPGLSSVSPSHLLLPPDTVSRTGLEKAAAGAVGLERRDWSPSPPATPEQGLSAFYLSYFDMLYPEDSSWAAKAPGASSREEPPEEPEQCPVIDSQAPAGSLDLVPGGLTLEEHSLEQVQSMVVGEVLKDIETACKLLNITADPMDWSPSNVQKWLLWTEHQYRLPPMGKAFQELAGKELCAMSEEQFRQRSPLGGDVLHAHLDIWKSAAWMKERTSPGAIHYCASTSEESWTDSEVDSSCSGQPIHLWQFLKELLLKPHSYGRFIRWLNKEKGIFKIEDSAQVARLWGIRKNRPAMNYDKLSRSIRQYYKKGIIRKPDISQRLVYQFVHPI
A digest of the protocol: as §1

Assay [15] addresses T11, ETV7 (Homo sapiens, UniProt Q9Y603 1-341).
T11 sequence: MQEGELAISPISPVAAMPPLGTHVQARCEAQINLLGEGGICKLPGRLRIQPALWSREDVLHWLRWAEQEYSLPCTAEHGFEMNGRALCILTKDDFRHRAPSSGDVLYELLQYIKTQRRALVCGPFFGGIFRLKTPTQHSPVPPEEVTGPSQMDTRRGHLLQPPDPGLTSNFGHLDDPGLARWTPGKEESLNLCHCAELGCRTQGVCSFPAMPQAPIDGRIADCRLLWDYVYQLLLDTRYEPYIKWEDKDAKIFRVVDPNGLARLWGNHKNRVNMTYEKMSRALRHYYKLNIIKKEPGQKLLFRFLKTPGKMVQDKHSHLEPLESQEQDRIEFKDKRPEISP
The method in brief: as §1

Assay [16] addresses T12, ETV3 (Homo sapiens, UniProt P41162-2 1-143).
T12 sequence: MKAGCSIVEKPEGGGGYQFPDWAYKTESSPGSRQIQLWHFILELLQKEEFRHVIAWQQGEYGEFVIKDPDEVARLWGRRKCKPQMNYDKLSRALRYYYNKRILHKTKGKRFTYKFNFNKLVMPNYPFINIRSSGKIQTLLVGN
The method in brief:
as §1

The target in assay [17] is ETV6 (Homo sapiens, UniProt P41212 1-452). The method in brief: as §1
Sequence of ETV6 (P41212 whole entry): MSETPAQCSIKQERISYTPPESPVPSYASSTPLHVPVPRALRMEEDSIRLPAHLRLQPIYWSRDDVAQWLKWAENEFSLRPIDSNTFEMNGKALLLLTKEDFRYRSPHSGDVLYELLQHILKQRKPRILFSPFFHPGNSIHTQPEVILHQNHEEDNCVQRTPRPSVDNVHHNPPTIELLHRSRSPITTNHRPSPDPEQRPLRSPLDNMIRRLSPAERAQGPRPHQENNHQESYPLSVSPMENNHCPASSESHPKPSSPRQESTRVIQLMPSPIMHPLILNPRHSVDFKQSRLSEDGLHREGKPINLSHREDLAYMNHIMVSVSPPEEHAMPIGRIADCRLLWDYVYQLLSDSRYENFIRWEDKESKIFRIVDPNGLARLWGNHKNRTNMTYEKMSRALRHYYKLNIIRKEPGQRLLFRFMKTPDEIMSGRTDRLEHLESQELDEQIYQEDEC

Sequence of ELF1 (P32519 whole entry): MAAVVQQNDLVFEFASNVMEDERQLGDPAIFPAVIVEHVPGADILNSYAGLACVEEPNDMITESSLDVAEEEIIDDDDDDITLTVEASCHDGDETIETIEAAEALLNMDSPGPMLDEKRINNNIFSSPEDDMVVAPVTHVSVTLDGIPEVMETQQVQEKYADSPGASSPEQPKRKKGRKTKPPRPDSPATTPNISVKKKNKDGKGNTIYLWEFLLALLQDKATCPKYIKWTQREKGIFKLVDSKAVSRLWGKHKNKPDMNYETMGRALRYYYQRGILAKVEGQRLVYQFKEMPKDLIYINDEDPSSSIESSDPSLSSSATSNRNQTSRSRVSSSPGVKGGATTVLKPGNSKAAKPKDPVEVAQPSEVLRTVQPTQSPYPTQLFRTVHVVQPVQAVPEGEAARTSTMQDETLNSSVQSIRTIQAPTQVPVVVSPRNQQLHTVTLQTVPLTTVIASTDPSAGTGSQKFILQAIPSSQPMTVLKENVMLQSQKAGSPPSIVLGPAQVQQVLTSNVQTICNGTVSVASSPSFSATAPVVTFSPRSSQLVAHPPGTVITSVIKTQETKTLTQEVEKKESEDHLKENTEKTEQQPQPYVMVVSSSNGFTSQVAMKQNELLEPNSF
Sequence of ETV1 (P50549 whole entry): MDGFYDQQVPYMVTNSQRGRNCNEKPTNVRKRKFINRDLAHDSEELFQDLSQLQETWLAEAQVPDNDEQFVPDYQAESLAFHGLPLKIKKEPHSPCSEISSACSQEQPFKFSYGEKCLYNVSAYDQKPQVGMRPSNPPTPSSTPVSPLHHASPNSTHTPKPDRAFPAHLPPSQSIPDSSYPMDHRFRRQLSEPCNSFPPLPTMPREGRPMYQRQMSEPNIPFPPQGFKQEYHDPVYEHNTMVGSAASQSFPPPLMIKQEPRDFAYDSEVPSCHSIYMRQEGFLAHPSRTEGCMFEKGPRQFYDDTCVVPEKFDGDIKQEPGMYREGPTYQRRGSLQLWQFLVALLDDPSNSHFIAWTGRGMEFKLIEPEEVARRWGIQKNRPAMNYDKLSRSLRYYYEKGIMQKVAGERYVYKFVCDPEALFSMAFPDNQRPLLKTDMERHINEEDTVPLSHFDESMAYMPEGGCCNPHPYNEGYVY
Sequence of SPIB (Q01892 whole entry): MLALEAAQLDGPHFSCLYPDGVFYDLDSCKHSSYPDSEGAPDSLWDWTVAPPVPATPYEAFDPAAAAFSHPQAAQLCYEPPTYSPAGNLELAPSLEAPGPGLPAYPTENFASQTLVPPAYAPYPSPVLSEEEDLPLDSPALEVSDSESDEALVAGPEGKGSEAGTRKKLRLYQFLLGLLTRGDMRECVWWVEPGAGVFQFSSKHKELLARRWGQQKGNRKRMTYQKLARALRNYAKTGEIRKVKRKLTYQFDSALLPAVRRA
Sequence of ELF4 (Q99607 whole entry): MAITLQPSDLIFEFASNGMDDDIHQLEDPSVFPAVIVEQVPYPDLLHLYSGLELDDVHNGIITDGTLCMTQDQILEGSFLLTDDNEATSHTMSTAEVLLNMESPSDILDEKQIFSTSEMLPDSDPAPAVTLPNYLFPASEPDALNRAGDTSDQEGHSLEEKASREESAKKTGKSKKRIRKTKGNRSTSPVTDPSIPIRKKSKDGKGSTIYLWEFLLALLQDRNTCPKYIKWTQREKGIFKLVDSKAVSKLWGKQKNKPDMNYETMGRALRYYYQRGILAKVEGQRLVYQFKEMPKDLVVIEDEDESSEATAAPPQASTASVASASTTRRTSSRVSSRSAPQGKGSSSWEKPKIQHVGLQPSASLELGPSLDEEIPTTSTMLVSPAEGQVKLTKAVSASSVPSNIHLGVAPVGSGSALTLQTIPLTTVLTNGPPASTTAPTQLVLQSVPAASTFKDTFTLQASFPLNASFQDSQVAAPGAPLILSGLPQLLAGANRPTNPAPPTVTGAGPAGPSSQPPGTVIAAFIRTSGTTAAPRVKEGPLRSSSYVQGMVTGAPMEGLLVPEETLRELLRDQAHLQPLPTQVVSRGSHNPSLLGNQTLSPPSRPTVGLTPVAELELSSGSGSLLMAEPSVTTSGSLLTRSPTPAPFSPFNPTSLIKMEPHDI

For TAGATA, the binding signal was 1.03 fold enrichment (6-mer frequency, TF over GST control) in assay [1]; 1.1 fold enrichment (6-mer frequency, TF over GST control) in [2]; 1.06 fold enrichment (6-mer frequency, TF over GST control) in assay [3]; 1.06 fold enrichment (6-mer frequency, TF over GST control) in assay [4]; 1.05 fold enrichment (6-mer frequency, TF over GST control) in [5]; 1.02 fold enrichment (6-mer frequency, TF over GST control) in [6]. Moreover, the binding signal was 1.17 fold enrichment (6-mer frequency, TF over GST control) in [7]; 1.07 fold enrichment (6-mer frequency, TF over GST control) in [8]; 1.08 fold enrichment (6-mer frequency, TF over GST control) in assay [9]; 1.08 fold enrichment (6-mer frequency, TF over GST control) in assay [10]; 1.06 fold enrichment (6-mer frequency, TF over GST control) in assay [11]; 1.12 fold enrichment (6-mer frequency, TF over GST control) in [12]. Also, the binding signal was 1.05 fold enrichment (6-mer frequency, TF over GST control) in [13]; 1.06 fold enrichment (6-mer frequency, TF over GST control) in assay [14]; 1.02 fold enrichment (6-mer frequency, TF over GST control) in assay [15]; 1.01 fold enrichment (6-mer frequency, TF over GST control) in assay [16]; 1.01 fold enrichment (6-mer frequency, TF over GST control) in [17].
